# From PubChem BioAssay (Tox21)
# Where “and” joins values, the source holds several entries; their conditions need not be identical. Identical values can stand only once. Calls of active or inactive are those of the source. Where a call stands in place of a potency, no number is given. Unless noted, calls follow the shape of the full dose curve.
# Target: Gonadotropin-releasing hormone receptor (Homo sapiens) (UniProt P30968)
# Assay: Human gonadotropin-releasing hormone receptor (GnRHR) small molecule agonists, calcium flux assay in GnRHR-HEK293 cells (AID 1920063); also: nearly all actives have a fitted effect of over 35% in size; also: potency is read from the fitted curve at half-maximal effect
# Settings: calcium flux fluorescence, agonist mode; series mostly up to 57.6 µM
# In short: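 Intracellular calcium rise is the read-out: engineered human GnRHR HEK293 cells, dye-loaded, are exposed to DMSO-dissolved compounds and fluorescence at Ex/Em 480/540 is tracked for 3 min.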
# Gonadotropin-releasing hormone receptor (Homo sapiens), sequence (P30968 whole entry, looked up): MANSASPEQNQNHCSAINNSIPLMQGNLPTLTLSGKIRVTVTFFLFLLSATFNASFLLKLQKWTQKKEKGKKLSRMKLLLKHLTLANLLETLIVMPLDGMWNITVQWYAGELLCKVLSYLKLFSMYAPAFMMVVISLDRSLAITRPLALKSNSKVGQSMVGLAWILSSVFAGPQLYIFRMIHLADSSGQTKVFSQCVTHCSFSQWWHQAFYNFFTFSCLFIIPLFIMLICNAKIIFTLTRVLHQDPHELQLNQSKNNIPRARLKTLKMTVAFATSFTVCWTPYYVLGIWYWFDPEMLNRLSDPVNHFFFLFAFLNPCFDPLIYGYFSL
row,SMILES,Potency
1,COP(=O)(OC)OC=C(Cl)Cl,inactive
2,CNC(=O)CSP(=S)(OC)OC,inactive
3,CCOP(=O)(O)OCC (tested in a mixture with another compound),inactive
4,CC(C)OC(=O)Nc1cccc(Cl)c1,inactive
5,C=CCc1ccc(OC)cc1,inactive
6,Oc1ccc(C(c2ccc(O)cc2)(C(F)(F)F)C(F)(F)F)cc1,inactive
7,Cc1ccc(CCl)cc1,inactive
8,COP(N)(=O)SC (stereo not drawn),inactive
9,Cc1ccc([N+](=O)[O-])cc1C,inactive
10,Clc1cccc(Cl)c1,inactive
11,CC(COc1ccc(Oc2ccccc2)cc1)Oc1ccccn1 (stereo not drawn),inactive
12,Cn1c(-c2ccccc2)cc(-c2ccccc2)[n+]1C,inactive
13,O=C1CCCN1,inactive
14,CCCCCCCCCCCCCCCC[N+](C)(C)C,13.3 µM (active) and 30.9 µM (active) and 12 µM (active)
15,O=S(=O)(O)OOS(=O)(=O)O,inactive
16,CCCCCCCCCCCCCl,inactive
17,COP(=S)(OC)SCN1C(=O)c2ccccc2C1=O,inactive
18,O=c1[nH]c(=O)n(Cl)c(=O)n1Cl,inactive
19,CCOP(OCC)OCC,inactive
20,CCOP(=S)(OCC)SCCSCC,inactive
21,COP(=S)(OC)Oc1ccc([N+](=O)[O-])cc1,inactive
22,C=C(Cl)CCl,inactive
23,CCN(CC)N=O,inactive

# Target: KiSS-1 receptor (Homo sapiens) (UniProt Q969F8)
# Assay: Human kisspeptin (KISS1R) small molecule agonists, calcium flux assay in KISS1R-HEK293 cells (AID 1920064; active = well fitted activation curve with a large enough effect in the repeat runs)
# Settings: KISS1R-HEK293, calcium flux fluorescence, agonist; series mostly up to 76.8 µM
# In short: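 Concentration-response testing used 15 concentrations in triplicate on human KISS1R-expressing HEK293 cells. Calcium-dependent fluorescence (Ex/Em 480/540) was followed kinetically for 3 min after compound transfer.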
# KiSS-1 receptor (Homo sapiens), sequence (Q969F8 whole entry, looked up): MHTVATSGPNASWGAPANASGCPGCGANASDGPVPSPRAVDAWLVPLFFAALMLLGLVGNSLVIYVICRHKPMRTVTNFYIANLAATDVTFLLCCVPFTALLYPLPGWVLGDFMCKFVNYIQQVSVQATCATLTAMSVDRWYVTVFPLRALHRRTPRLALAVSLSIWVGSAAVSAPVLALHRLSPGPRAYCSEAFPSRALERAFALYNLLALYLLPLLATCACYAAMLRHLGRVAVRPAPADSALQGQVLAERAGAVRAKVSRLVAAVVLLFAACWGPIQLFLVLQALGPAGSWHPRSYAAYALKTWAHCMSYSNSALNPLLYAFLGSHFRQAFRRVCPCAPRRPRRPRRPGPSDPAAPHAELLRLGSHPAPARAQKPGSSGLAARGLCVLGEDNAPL
row,SMILES,Potency
1,O=C(NCc1cccnc1)Nc1ccc([N+](=O)[O-])cc1,inactive
2,ClC1=C(Cl)[C@]2(Cl)[C@@H]3[C@@H](Cl)[C@H](Cl)C[C@@H]3[C@@]1(Cl)C2(Cl)Cl,inactive
3,COc1cc(OC)nc(NC(=O)NS(=O)(=O)c2ncccc2C(=O)N(C)C)n1,inactive
4,O=C(Cl)CCl,inactive
5,NC(=O)CF,inactive
6,CC(=[OH+])/C=C(/C)[O-].CC(=[OH+])/C=C(\C)[O-].CC(=[OH+])/C=C(\C)[O-].[Al],inactive
7,CC(C)(C)OOC(=O)c1ccccc1,inactive
8,Nc1ccc(-c2ccc(N)cc2)cc1,inactive
9,NC(=O)O,inactive
10,O=C(CBr)c1ccc(O)cc1,inactive
11,CCCCCCCCOC(=O)c1ccccc1C(=O)OCCCCCCCC,inactive
12,OCC1CO1 (stereo not drawn),inactive
13,COc1ccc2c3c1O[C@H]1[C@@H](O)C=C[C@H]4[C@@H](C2)N(C)CC[C@@]341,inactive
14,Oc1ccc(Cl)cc1Cc1ccccc1,inactive
15,Cc1ccc(Cl)c(O)c1,inactive
